Screening results from PubChem BioAssay.
IDH1 R132H inh = qHTS for Inhibitors of mutant isocitrate dehydrogenase 1 (IDH1): qHTS; Isocitrate dehydrogenase [NADP] cytoplasmic (Homo sapiens), O75874; IDH1-R132H enzyme, NADPH consumption, diaphorase/resazurin fluorescence; Potency, µM (doses to about 76.6 µM), hits mostly inhibitors; hit rate 0.093% among 390,000; AID 602179, 2012; active = well fitted inhibition curve with a large enough effect; inconclusive = small, poorly fitted or top-dose-only effect; inactive = no such curve, though single readings can be large or run the other way; note: nearly all actives have a fitted effect of over 65% in size
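IDH1-R132H (0.5 ug/mL) preincubated 30 min with compound, then NADPH (0.016 mM) and alpha-KG (2 mM) added; 80 min at RT, pH 7.5. Remaining NADPH coupled via diaphorase/resazurin to fluorescence (540/590 nm); concentration-response curves normalized to no-enzyme control.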
LDHA block = qHTS assay for inhibitors of human lactate dehydrogenase; L-lactate dehydrogenase A chain (Homo sapiens), P00338; purified LDHA, NADH/diaphorase-resazurin fluorescence; active compounds read low; activity change, % (values are at about 110 or 230 µM); hit rate 0.15% among 480,000; in the data active = activity change below about -30%; inconclusive = mostly about -25% to -30%
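Human LDH5 at 2 nM final in Tris HCl pH 7.4 with 0.06 mM NADH and 0.2 mM pyruvate, reacted 5 minutes at room temperature. Remaining NADH coupled via diaphorase/resazurin; resorufin fluorescence read at 0 and 20 minutes, normalized to enzyme-free and DMSO wells.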
pAkt inh = HTS Assay for Inhibitors of Akt Phophorylation: Primary Screen; activity change, % for hits at 50 µM; hit rate 0.32% among 360,000; Neuro2A IGF-stimulated pAkt S473 HTRF, 20 min; active compounds read low; in the data active = activity change below about -80%; inconclusive = mostly about -51% to -80%
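Neuro2A cells (4,500/well, DMEM with 0.5% FBS) were treated with compound at a single 50 µM final concentration, stimulated with 6 nM IGF for 20 min at 37 °C, and lysed. Phospho-Akt Ser473 was read by HTRF as 665/615 ratio ×10^4.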
CXXC DNA block = qHTS Fluorescence Polarization Assay for Inhibitors of MLL CXXC domain - DNA interaction; MLL-CXXC / FITC-HOXA9 DNA fluorescence polarization; Potency, µM (highest dose often 115 µM), actives largely listed as inhibitors; hit rate 0.037% among 290,000; active = well fitted inhibition curve with a large enough effect in the polarisation, with a control signal flat, not every such curve was filed as active; inconclusive = small, poorly fitted or top-dose-only effect, or effect the other way, or a change in a side signal; inactive = no such curve, though single readings can be large or run the other way; the % refers to the polarisation
Target sequence (Q03164 whole entry, looked up, the tested form may be a part): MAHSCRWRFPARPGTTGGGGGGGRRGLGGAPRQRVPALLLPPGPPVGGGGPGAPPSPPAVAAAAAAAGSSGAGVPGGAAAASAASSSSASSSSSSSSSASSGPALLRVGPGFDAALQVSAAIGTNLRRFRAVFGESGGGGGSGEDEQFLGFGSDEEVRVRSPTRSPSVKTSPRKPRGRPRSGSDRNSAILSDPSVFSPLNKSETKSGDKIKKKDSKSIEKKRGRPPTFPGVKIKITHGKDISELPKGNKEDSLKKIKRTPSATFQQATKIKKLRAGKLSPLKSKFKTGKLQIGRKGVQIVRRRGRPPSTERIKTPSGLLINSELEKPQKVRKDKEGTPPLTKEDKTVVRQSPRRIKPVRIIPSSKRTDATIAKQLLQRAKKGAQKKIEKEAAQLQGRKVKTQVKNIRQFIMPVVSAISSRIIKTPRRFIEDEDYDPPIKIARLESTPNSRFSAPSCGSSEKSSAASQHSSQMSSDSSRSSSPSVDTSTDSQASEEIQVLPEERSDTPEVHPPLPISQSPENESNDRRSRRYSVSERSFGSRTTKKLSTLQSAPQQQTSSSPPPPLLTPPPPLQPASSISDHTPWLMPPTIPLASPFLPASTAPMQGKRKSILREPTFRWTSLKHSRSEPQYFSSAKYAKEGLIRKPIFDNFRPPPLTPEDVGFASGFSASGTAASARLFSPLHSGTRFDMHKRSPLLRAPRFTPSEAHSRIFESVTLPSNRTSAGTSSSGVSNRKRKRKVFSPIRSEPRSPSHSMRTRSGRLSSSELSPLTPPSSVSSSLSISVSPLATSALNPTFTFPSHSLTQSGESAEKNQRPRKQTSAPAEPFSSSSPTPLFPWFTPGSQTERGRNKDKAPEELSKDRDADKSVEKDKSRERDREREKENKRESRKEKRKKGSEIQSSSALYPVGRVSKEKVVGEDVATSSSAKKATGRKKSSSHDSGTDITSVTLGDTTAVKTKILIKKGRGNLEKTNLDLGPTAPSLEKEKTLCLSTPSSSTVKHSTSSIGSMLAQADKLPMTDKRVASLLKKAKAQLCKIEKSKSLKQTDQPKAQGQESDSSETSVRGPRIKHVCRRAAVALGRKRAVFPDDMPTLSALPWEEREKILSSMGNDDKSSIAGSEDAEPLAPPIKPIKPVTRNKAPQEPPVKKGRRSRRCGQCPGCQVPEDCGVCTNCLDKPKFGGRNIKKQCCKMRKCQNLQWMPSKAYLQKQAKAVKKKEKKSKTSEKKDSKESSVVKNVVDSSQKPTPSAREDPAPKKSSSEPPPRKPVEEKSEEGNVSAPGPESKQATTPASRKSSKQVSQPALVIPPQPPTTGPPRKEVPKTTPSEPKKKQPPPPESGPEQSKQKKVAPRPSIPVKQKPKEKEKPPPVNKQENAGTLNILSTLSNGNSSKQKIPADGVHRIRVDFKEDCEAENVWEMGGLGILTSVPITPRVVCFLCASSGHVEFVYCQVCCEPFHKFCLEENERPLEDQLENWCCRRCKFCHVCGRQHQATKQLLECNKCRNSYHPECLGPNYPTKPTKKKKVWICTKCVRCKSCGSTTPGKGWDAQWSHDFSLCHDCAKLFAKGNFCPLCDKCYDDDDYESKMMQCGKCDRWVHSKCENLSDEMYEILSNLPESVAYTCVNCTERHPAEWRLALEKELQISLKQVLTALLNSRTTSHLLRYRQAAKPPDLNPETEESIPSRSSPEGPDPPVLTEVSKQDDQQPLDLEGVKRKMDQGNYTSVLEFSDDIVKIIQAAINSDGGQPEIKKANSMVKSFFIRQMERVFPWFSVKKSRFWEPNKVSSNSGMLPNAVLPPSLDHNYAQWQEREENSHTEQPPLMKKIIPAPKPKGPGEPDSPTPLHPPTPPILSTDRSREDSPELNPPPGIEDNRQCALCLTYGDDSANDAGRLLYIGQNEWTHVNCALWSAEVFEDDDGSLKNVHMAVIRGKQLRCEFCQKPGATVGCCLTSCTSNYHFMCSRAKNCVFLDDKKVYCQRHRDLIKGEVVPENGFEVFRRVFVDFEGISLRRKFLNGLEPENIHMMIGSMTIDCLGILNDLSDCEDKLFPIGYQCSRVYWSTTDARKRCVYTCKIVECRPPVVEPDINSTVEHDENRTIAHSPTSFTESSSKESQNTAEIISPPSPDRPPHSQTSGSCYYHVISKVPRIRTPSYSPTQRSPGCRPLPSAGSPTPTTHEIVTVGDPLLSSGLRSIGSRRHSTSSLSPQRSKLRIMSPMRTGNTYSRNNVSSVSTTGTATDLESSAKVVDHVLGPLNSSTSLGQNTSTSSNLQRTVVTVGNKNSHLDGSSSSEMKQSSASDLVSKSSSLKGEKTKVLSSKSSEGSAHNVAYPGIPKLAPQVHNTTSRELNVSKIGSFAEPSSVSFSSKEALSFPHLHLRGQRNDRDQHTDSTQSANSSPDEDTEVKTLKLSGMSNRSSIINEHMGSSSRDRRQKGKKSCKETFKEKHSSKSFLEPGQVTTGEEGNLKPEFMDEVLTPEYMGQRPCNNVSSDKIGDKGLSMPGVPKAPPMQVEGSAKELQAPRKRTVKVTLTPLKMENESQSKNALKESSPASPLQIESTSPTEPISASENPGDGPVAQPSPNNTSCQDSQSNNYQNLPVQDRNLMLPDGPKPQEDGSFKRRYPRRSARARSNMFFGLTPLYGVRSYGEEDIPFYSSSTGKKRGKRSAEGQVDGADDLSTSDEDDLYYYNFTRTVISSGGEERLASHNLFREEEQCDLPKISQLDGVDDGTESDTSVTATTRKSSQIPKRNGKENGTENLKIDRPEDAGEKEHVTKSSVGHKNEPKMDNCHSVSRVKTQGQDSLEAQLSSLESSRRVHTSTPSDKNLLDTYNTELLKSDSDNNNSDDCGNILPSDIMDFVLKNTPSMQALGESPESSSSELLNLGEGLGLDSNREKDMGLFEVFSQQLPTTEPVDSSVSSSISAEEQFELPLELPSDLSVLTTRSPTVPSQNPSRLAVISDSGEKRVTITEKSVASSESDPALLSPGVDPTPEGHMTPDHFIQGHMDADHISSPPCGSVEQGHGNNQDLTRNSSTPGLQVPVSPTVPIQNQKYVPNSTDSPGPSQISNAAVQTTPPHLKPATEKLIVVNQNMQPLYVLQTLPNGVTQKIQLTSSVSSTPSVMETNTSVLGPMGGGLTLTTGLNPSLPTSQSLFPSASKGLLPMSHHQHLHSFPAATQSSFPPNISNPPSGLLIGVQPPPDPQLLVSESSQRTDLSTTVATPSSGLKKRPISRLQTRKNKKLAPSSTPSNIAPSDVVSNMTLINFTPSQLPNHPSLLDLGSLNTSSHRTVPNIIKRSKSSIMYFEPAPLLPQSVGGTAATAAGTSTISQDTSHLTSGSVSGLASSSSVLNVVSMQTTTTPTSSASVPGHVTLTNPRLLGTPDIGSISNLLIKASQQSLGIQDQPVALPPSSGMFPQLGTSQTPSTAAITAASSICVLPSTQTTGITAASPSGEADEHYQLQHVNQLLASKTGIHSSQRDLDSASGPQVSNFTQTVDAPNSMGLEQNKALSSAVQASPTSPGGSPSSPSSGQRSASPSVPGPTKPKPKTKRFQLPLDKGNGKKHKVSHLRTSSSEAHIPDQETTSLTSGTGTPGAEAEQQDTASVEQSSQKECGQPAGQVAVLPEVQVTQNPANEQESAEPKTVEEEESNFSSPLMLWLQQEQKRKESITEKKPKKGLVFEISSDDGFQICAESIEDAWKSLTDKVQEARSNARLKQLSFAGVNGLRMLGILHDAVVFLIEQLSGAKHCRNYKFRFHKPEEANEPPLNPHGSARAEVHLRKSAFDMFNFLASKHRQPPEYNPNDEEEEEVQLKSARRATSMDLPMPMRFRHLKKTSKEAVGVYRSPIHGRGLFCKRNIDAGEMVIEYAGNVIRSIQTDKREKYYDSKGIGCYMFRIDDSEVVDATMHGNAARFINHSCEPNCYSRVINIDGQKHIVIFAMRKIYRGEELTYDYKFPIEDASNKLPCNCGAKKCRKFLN
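Purified MLL-CXXC (added from a 7 uM solution) was preincubated 5 min at ambient with pinned compounds in 50 mM Tris-HCl pH 7.5, 50 mM NaCl, 1 mM DTT, 0.05% BSA. Fluorescein-labeled HOX-A9 DNA (50 nM solution) followed, 30 min, then polarization read.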
Menin MLL FP TR = qHTS Assay for Inhibitors Targeting the Menin-MLL Interaction in MLL Related Leukemias: Competition With Texas Red Labeled MLL-derived Mutant Peptide. O00255. Menin + Texas Red MLL mutant peptide, fluorescence polarization. Potency, µM (titrated, usually from 61.6 µM), usual class: inhibitors. hit rate 0.23% among 270,000; active = well fitted inhibition curve with a large enough effect in the polarisation, with a control signal flat, not every such curve was filed as active; inconclusive = small, poorly fitted or top-dose-only effect, or effect the other way, or a change in a side signal; inactive = no such curve, though single readings can be large or run the other way; the % refers to the polarisation
Menin-MLL FL inh = qHTS Assay for Inhibitors Targeting the Menin-MLL Interaction in MLL Related Leukemias: Competition With Fluorescein Labeled MLL-derived Peptide; AID 1766, 2009; Fluorescence polarization, fluorescein-MLL peptide displacement from menin; 290,000 tested, under 10 active; FP activity change, % at 61.4 µM; active = well fitted curve in the direction sought with a large enough effect in the polarisation, not every such curve was filed as active; inconclusive = small, poorly fitted or top-dose-only effect, or effect the other way, or a change in a side signal; inactive = no such curve, though single readings can be large or run the other way; the % refers to the polarisation
A number is an active result; n = inactive; u = inconclusive; x = not tested or not shown; [ ] = dose if it differs, or a comment. Most compounds without a hit are left out; they make up all but 0.54% or so of the library.

SMILES	IDH1 R132H inh	LDHA block	pAkt inh	CXXC DNA block	Menin MLL FP TR	Menin-MLL FL inh
O=C(O)c1cccc(-n2sc3ccccc3c2=O)c1	n	n	n	x	x	x
Cc1ccc(C(=O)Nc2sc3c(c2C#N)CCCCC3)cc1C	n	n	-95%	n	u	n
S=c1[nH]nc(COc2ccccc2)n1C1CCCCC1	n	n	-101%	n	n	n
Cc1cccc(-n2ncc(C#N)c2N)c1	n	n	n	n	n	n
C/C(C/C(C)=C1/SC(=S)NC1=O)=C1\SC(=S)NC1=O	n	-34	n	u	n	u
COc1ccc(CNc2oc(COc3ccccc3F)nc2C#N)cc1	x	n	x	x	x	x
Cc1ccc(C(c2c[nH]c3ccccc23)N(C)C(=O)C(C)C)cc1 (configuration not stated)	x	n	x	x	x	x
CCCNC(=O)NC(=O)CN(Cc1cccs1)C1CC1	x	n	x	x	x	x
CCS(=O)(=O)N1CCCC(C(=O)NC2CCCCC2C)C1 (configuration not stated)	n	n	-110%	n	n	n
Cc1ccc(C(=O)N/N=C2/CC3CCC2(C)C3(C)C)cc1 (configuration not stated)	x	n	x	x	x	x
Cc1ccc(S(=O)(=O)/N=C2\C=C(Nc3cccc(C(=O)O)c3)C(=O)c3ccccc32)cc1	n	n	n	u	u	n
COC(=O)[C@H](Cc1ccccc1)NC(=O)NCc1cccs1	n	n	-94%	n	x	n
O=C(NCCc1ccccn1)C1CCN(c2ccc(C(F)(F)F)cn2)CC1	x	n	x	x	x	x
Cc1ccc(NC(=O)CSc2nc(-c3ccc(C(C)(C)C)cc3)nc3cc(=O)[nH]n23)cc1C	n	-41	x	x	x	x
Cc1ccc(C(=O)NNC(=O)c2ccc(S(=O)(=O)N3CCCCC3)cc2)cc1	n	-32	n	x	x	x
S=c1[nH]nc(-c2cc(-c3ccccc3)n[nH]2)n1/N=C/c1ccc(Br)s1	u	-43	n	n	x	n
CCCCCCn1c(C)nc2c(c1=O)c1nc3ccccc3nc1n2/N=C/c1ccco1	n	n	-108%	n	n	n
S=c1[nH]nc(-c2cccc(Br)c2)o1	n	n	-108%	n	n	n
Cc1cc(C)c2ccc3nc(C)c(C)c3c2[nH]1	x	n	x	x	x	x
O=C(Cc1c[nH]c2ccccc12)N1CCN(S(=O)(=O)c2cc(F)ccc2F)CC1	x	-37	x	x	x	x
Cc1cccc(CCNc2nc3ccccc3n3nnnc23)c1	n	n	-87%	n	x	n
Nc1nnc(CC(=O)N/N=C/c2cc([N+](=O)[O-])cc(Br)c2O)s1	n	-85.6	n	n	u	n
O=[N+]([O-])c1ccc(C=NCC23CCC4CC(CC(C4)C2)C3)cc1	x	n	x	x	x	x
COC(=O)c1c(NC(=O)c2ccccc2)sc(Cc2ccccc2)c1C	n	n	n	n	n	n
NCC#Cc1cccc(C(F)(F)F)c1	x	n	x	x	x	x
SMILES	IDH1 R132H inh	LDHA block	pAkt inh	CXXC DNA block	Menin MLL FP TR	Menin-MLL FL inh
O=c1cc(CN2CCCc3ccccc32)nc2sccn12	n	n	n	u	n	u
COc1ccccc1-n1cnnc1SCC(=O)NCc1cccs1	n	n	-111%	n	n	n
Cc1onc(-c2ccccc2)c1C(=O)Nc1cccc2nsnc12	n	n	-120%	n	n	n
O=C(O)CSc1nnc(CNc2ccc(Cl)cc2)n1Cc1ccccc1	n	n	-113%	n	n	n
COc1ccc(NC(=O)CCS(=O)(=O)c2cccc3nonc23)c(OC)c1	n	n	-113%	n	n	n
COc1cccc(OCc2nc3ncc(Br)cc3[nH]2)c1	n	n	-97.1%	n	n	n
CCN(CC)C(=S)SC(C)C(=O)Nc1cccc(C#N)c1 (configuration not stated)	x	n	x	x	x	x
CCOC(=O)c1nnn(-c2nonc2N)c1-c1ccc(Cl)cc1	n	n	n	n	n	n
CCOC(=O)c1sc(Nc2ccccc2C)nc1C	x	n	x	x	x	x
c1ccc2c(c1)ncc1cccn12	n	n	n	n	n	n
O=C(Nc1nc(-c2ccc3c(c2)Cc2ccccc2-3)cs1)c1ccccc1	n	n	n	n	16µM	n
O=C(c1ccc(Cl)c(Cl)c1)c1cnc(Nc2ccccc2)s1	n	n	n	n	22µM	n
O=C(Cc1ccc2ccccc2c1)Nc1cnc2ccccc2c1	x	n	x	x	x	x
CC(C)OP(=O)(c1ccc(N(C)C)cc1)C(O)c1ccc(N(C)C)cc1 (configuration not stated)	n	n	n	n	10µM	n
CC1CCN(C(=S)NC(=O)c2ccccc2)CC1	n	n	-111%	n	n	n
O=C(NCc1ccco1)C(c1ccccc1)N(CC1CCCO1)C(=O)Cn1nnc2ccccc21 (configuration not stated)	n	n	n	n	n	n
NC(=O)c1cnn2c1NC(c1ccc(F)cc1)CC2C(F)(F)F (configuration not stated)	n	n	-111%	n	n	n
O=C(Nc1cc([N+](=O)[O-])ccc1O)c1cccc(C(=O)Nc2cc([N+](=O)[O-])ccc2O)c1	n	-35	n	n	u	n
CC(=O)Nc1ccc(C=NNC(=O)c2ccc(NS(=O)(=O)c3cccs3)cc2)cc1	n	-32.5	n	x	x	x
O=C1CC(N(CCc2ccccc2)C(=S)Nc2cc(Cl)ccc2Cl)C(=O)N1c1c(Cl)cccc1Cl (configuration not stated)	n	n	n	n	10µM	n
O=C1N(Cc2ccccc2F)CCCN1c1ccc(C(=O)N2CCc3ccccc32)cc1	x	n	x	x	x	x
CCCCCCOc1ccc(CNc2cccc3ccccc23)cc1	x	n	x	x	x	x
CCN(CC)c1ccc(/C=N/n2c(=S)[nH]nc(C)c2=O)cc1	n	-31	n	n	n	n
O=C(CCC(=O)OCC(=O)c1ccc(-c2ccccc2)cc1)Nc1cccc(Cl)c1	n	n	n	n	25µM	n
CCC(Oc1ccc(F)cc1)C(=O)Nc1ccc(OC)c2ncccc12 (configuration not stated)	x	n	x	x	x	x
CCCCCCc1ccc(-c2ccc(CC)cc2)nc1	x	n	x	x	x	x
Cc1oc2cc(OC(=O)c3ccc(S(C)(=O)=O)cc3)ccc2c(=O)c1-c1ccccc1	x	n	x	x	x	x
COc1cc(C2(c3ccc(O)c(OC)c3)C(=O)N(C)c3ccc(Br)cc32)ccc1O	n	n	n	x	x	x
